How the values were obtained:
[1] = biological target: 5'-AMP-activated protein kinase catalytic subunit alpha-2 (Homo sapiens) (UniProt P54646); conditions: at 1 µM
[2] = biological target: T1, NUAK family SNF1-like kinase 1 (Homo sapiens) (UniProt O60285); conditions: at 0.1 µM
T1 sequence (whole entry): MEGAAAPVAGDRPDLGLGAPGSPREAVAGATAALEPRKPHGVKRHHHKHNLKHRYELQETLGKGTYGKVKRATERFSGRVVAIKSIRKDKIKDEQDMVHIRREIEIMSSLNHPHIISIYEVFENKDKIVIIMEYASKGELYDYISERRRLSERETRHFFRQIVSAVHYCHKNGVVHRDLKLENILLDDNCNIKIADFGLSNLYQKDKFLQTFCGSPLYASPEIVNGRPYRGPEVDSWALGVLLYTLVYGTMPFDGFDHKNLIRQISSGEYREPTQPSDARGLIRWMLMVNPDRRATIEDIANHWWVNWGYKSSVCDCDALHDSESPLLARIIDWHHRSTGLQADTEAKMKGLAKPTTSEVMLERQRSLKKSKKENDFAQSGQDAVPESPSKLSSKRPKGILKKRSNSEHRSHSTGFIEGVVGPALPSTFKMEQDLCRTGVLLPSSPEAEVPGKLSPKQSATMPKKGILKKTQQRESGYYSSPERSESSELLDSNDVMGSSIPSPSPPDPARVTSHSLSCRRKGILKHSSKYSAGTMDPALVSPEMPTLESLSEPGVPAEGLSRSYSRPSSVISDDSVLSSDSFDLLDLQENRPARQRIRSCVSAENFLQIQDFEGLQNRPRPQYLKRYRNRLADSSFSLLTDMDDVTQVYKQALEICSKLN

[3] = biological target: T1, NUAK family SNF1-like kinase 1 (Homo sapiens); conditions: at 1 µM
[4] = biological target: T2, Serine/threonine-protein kinase BRSK1 (Homo sapiens) (UniProt Q8TDC3); conditions: at 0.1 µM
T2 sequence (whole entry): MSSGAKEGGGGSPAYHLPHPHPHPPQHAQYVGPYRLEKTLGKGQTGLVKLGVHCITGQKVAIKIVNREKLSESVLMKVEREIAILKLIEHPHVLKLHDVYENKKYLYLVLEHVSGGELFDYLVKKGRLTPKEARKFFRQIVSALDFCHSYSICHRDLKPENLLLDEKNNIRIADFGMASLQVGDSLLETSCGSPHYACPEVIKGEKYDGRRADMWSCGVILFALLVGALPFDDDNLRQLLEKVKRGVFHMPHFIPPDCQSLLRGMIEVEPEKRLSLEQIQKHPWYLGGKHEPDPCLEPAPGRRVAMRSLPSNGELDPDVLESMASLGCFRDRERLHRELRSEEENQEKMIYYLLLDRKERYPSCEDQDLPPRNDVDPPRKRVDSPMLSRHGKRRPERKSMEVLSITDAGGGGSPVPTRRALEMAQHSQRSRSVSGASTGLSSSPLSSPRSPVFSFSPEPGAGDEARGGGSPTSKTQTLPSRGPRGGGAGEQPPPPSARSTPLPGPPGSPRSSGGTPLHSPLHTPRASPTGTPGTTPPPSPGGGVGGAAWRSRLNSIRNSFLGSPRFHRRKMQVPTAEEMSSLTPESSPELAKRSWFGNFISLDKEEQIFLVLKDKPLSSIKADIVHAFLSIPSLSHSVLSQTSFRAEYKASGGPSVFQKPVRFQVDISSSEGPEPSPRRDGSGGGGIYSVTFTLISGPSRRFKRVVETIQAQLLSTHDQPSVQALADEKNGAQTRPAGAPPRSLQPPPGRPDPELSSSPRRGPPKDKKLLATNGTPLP

[5] = biological target: T2, Serine/threonine-protein kinase BRSK1 (Homo sapiens); conditions: at 1 µM
[6] = biological target: T3, Serine/threonine-protein kinase BRSK2 (Homo sapiens) (UniProt Q8IWQ3); conditions: at 0.1 µM
T3 sequence (whole entry): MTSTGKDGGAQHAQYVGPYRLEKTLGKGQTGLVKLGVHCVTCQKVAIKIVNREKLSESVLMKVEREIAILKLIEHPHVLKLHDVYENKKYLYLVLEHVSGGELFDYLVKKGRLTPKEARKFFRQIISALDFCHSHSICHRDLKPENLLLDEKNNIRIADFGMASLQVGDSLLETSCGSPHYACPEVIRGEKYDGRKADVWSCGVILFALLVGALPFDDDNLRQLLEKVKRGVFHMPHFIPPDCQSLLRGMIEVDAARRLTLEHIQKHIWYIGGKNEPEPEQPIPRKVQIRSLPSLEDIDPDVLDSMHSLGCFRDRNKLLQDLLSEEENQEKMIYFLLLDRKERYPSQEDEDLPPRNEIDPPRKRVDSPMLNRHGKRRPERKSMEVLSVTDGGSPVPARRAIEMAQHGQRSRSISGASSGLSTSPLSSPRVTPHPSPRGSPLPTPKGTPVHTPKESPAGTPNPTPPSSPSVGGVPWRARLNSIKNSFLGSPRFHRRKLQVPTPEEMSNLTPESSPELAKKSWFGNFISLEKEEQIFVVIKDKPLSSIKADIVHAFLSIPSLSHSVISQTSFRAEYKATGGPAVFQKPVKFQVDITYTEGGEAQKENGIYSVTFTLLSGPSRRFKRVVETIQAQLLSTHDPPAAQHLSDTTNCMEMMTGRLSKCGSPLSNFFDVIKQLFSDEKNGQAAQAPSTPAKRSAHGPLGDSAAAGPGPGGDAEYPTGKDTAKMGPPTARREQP

[7] = biological target: T3, Serine/threonine-protein kinase BRSK2 (Homo sapiens); conditions: at 1 µM
[8] = biological target: Calcium/calmodulin-dependent protein kinase type 1D (Homo sapiens) (UniProt Q8IU85); conditions: at 0.1 µM
[9] = biological target: Calcium/calmodulin-dependent protein kinase type 1D (Homo sapiens) (UniProt Q8IU85); conditions: at 1 µM
[10] = biological target: Calcium/calmodulin-dependent protein kinase type II subunit alpha (Homo sapiens) (UniProt Q9UQM7); conditions: at 0.1 µM
[11] = biological target: Calcium/calmodulin-dependent protein kinase type II subunit alpha (Homo sapiens) (UniProt Q9UQM7); conditions: at 1 µM
[12] = biological target: Calcium/calmodulin-dependent protein kinase type II subunit delta (Homo sapiens) (UniProt Q13557); conditions: at 0.1 µM
[13] = biological target: Calcium/calmodulin-dependent protein kinase type II subunit delta (Homo sapiens) (UniProt Q13557); conditions: at 1 µM
[14] = biological target: T4, Calcium/calmodulin-dependent protein kinase type IV (Homo sapiens) (UniProt Q16566); conditions: at 0.1 µM
T4 sequence (whole entry): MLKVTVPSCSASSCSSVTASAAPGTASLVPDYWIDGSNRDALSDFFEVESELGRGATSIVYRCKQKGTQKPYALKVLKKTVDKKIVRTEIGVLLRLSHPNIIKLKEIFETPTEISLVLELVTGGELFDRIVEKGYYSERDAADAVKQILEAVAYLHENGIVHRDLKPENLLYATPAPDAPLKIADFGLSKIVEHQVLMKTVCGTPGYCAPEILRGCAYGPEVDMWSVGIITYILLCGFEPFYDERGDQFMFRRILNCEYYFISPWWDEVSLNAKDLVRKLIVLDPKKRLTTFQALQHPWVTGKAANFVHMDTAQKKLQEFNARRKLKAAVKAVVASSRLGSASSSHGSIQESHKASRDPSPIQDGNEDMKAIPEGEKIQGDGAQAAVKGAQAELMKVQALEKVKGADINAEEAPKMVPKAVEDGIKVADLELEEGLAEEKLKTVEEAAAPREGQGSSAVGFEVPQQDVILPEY

[15] = biological target: T4, Calcium/calmodulin-dependent protein kinase type IV (Homo sapiens); conditions: at 1 µM
[16] = biological target: T5, Serine/threonine-protein kinase Chk1 (Homo sapiens) (UniProt O14757); conditions: at 0.1 µM
T5 sequence (whole entry): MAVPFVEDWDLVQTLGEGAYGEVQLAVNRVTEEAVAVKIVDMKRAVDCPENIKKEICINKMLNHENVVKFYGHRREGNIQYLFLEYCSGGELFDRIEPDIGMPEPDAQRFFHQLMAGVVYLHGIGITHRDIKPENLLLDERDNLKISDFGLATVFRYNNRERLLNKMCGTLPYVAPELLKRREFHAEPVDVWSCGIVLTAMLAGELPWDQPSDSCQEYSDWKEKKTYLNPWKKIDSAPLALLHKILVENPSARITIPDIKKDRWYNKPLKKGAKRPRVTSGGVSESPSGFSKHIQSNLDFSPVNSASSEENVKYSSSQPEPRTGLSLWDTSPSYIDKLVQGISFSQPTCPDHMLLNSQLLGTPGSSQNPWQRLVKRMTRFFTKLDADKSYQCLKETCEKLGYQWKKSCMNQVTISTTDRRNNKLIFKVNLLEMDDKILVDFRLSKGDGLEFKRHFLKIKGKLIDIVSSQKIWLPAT

[17] = biological target: T5, Serine/threonine-protein kinase Chk1 (Homo sapiens); conditions: at 1 µM
[18] = biological target: Serine/threonine-protein kinase Chk2 (Homo sapiens) (UniProt O96017); conditions: at 0.1 µM
[19] = biological target: Serine/threonine-protein kinase Chk2 (Homo sapiens) (UniProt O96017); conditions: at 1 µM
[20] = biological target: Death-associated protein kinase 1 (Homo sapiens) (UniProt P53355); conditions: at 0.1 µM;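 further: reported figure is the mean inhibition of DAPK1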
Sequence of Death-associated protein kinase 1 (Homo sapiens) (P53355 whole entry, looked up): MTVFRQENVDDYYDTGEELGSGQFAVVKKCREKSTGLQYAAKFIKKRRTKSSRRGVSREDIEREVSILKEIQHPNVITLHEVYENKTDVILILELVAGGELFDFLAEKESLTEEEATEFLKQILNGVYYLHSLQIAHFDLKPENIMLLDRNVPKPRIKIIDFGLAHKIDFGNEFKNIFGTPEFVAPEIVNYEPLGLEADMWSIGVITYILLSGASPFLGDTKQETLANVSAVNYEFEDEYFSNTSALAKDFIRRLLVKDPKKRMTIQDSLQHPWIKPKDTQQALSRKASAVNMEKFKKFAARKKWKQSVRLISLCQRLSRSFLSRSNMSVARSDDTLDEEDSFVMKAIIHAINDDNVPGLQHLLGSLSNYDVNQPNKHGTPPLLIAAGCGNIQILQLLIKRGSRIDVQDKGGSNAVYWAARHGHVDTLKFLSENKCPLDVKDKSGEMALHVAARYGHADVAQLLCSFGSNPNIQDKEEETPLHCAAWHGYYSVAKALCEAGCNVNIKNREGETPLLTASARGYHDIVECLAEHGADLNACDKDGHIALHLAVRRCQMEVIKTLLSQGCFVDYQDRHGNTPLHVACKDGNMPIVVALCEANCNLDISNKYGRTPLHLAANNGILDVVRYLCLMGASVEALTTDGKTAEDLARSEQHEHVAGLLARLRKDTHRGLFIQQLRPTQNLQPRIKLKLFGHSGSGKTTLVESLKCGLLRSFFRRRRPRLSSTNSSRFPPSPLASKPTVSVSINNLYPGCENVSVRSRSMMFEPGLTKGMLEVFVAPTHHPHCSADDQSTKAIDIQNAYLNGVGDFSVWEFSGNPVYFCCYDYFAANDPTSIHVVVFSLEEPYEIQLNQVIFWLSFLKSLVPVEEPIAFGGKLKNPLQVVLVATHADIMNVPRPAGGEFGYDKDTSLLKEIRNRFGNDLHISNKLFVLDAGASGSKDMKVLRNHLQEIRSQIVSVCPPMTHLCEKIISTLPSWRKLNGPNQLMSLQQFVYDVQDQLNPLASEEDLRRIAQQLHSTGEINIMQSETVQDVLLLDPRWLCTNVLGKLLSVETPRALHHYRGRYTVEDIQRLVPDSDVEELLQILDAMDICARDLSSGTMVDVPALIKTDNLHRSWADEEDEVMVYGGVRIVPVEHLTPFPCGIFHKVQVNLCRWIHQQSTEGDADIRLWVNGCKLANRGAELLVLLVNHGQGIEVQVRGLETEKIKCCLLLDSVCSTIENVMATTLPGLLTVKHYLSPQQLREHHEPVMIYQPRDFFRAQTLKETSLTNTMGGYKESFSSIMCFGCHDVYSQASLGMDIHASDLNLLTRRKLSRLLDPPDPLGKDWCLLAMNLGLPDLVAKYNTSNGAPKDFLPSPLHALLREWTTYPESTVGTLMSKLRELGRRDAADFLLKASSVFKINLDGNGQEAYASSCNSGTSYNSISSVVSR

Sequence of Calcium/calmodulin-dependent protein kinase type 1D (Homo sapiens) (Q8IU85 whole entry, looked up): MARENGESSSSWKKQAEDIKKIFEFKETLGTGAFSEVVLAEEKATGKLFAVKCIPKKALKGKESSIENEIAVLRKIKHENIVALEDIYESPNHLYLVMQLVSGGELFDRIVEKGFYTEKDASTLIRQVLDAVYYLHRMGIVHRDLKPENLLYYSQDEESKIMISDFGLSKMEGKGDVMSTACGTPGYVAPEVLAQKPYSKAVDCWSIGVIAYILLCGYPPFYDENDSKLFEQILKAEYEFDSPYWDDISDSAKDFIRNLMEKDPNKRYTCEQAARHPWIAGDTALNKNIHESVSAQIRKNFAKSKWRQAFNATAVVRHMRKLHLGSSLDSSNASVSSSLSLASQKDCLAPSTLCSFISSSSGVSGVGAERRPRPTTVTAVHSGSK
Sequence of Calcium/calmodulin-dependent protein kinase type II subunit alpha (Homo sapiens) (Q9UQM7 whole entry): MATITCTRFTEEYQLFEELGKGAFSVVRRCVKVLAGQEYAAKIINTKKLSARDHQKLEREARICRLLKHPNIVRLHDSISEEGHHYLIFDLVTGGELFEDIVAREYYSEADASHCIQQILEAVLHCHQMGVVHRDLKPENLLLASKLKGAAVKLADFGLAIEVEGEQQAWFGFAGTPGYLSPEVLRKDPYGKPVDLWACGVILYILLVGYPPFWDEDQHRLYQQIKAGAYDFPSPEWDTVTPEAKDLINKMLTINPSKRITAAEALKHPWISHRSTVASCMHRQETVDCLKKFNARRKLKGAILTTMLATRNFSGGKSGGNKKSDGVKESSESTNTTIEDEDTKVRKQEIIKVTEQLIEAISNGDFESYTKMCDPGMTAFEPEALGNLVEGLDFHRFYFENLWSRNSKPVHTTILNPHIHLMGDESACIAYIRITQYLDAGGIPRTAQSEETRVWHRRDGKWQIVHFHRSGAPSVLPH
Sequence of 5'-AMP-activated protein kinase catalytic subunit alpha-2 (Homo sapiens) (P54646 whole entry, looked up): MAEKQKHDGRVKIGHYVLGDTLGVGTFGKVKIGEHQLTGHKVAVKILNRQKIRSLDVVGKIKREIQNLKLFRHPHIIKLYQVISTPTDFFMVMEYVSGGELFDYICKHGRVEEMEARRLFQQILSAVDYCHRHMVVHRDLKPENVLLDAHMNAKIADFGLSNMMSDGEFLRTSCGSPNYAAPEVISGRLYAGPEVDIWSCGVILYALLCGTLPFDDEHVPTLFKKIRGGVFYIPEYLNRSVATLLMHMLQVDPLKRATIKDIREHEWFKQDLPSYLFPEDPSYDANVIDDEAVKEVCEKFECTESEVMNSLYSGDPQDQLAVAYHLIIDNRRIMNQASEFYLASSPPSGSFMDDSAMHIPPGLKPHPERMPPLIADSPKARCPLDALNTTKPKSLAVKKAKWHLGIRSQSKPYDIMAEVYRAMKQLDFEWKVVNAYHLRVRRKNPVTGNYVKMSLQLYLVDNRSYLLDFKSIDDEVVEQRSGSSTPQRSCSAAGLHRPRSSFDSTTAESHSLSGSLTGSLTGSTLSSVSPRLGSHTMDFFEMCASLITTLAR
Sequence of Serine/threonine-protein kinase Chk2 (Homo sapiens) (O96017 whole entry): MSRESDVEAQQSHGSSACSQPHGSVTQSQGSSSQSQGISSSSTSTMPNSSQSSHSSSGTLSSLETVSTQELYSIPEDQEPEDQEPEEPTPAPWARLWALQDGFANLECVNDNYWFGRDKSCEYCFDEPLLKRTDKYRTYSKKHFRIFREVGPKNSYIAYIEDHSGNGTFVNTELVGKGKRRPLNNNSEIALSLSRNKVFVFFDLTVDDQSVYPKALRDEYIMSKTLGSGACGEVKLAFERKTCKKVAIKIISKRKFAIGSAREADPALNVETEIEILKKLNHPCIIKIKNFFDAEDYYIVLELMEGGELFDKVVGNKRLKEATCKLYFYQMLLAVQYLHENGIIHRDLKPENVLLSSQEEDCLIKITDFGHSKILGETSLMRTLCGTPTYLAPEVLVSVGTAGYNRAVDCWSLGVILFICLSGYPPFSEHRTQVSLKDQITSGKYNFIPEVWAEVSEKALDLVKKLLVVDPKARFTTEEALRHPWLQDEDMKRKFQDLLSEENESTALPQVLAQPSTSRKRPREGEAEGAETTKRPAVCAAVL
Sequence of Calcium/calmodulin-dependent protein kinase type II subunit delta (Homo sapiens) (Q13557 whole entry): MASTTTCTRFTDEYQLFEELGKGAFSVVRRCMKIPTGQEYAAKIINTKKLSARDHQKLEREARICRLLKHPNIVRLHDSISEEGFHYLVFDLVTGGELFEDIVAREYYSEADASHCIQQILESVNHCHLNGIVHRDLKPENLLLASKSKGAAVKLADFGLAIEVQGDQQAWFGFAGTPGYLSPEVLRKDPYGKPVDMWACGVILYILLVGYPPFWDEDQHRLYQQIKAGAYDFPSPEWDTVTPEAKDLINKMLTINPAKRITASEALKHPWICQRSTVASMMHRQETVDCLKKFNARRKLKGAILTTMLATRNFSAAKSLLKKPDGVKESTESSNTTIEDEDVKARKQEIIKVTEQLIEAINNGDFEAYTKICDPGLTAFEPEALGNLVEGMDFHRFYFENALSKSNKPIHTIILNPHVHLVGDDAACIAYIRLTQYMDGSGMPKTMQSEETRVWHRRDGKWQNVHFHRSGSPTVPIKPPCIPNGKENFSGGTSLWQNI

## C[C@@H](Oc1cc(-n2cnc3ccc(OCC4CCN(C)CC4)cc32)sc1C(N)=O)c1ccccc1C(F)(F)F
[1]
  inhibition: 14%
[2]
  inhibition: 50.5%
[3]
  inhibition: 76.6%
[4]
  inhibition: 22.4%
[5]
  inhibition: 61.1%
[6]
  inhibition: 33.9%
[7]
  inhibition: 74.5%
[8]
  inhibition: 0%
[9]
  inhibition: 4.15%
[10]
  inhibition: -0.63%
[11]
  inhibition: 14.2%
[12]
  inhibition: 6.59%
[13]
  inhibition: 49.9%
[14]
  inhibition: -0.36%
[15]
  inhibition: 1.74%
[16]
  inhibition: -1.68%
[17]
  inhibition: 0.33%
[18]
  inhibition: -2%
[19]
  inhibition: -1.44%
[20]
  inhibition: -1.34%

## CS(=O)(=O)Nc1cccc(-c2ccc3c(NC(=O)C4CC4)n[nH]c3c2)c1
[1]
  inhibition: 6.02%
[2]
  inhibition: -0.11%
[3]
  inhibition: 1.95%
[4]
  inhibition: 3.46%
[5]
  inhibition: 18.7%
[6]
  inhibition: 2.32%
[7]
  inhibition: 19.1%
[8]
  inhibition: 2.26%
[9]
  inhibition: 1.87%
[10]
  inhibition: 7.84%
[11]
  inhibition: 2.85%
[12]
  inhibition: 3.31%
[13]
  inhibition: 3%
[14]
  inhibition: 1.21%
[15]
  inhibition: 0.65%
[16]
  inhibition: 1.78%
[17]
  inhibition: 1.91%
[18]
  inhibition: 0.51%
[19]
  inhibition: 0.84%
[20]
  inhibition: 1.43%

## NS(=O)(=O)c1ccc(Nc2cc(-c3cccc(O)c3)n[nH]2)cc1
[1]
  inhibition: 9.57%
[2]
  inhibition: 5.05%
[3]
  inhibition: 13.9%
[4]
  inhibition: 3.55%
[5]
  inhibition: 4.52%
[6]
  inhibition: 3.59%
[7]
  inhibition: 7.4%
[8]
  inhibition: 1.05%
[9]
  inhibition: 0.76%
[10]
  inhibition: 4.18%
[11]
  inhibition: 5.49%
[12]
  inhibition: 5.13%
[13]
  inhibition: 6.02%
[14]
  inhibition: 0.32%
[15]
  inhibition: -1.03%
[16]
  inhibition: 5.99%
[17]
  inhibition: 8.68%
[18]
  inhibition: 3.04%
[19]
  inhibition: 6.54%
[20]
  inhibition: 7.24%

## Cc1ccc(C(=O)NC2CC2)cc1-c1ccc2[nH]ncc2c1
[1]
  inhibition: -3.42%
[2]
  inhibition: 6.51%
[3]
  inhibition: 6.93%
[4]
  inhibition: 1.35%
[5]
  inhibition: 3.03%
[6]
  inhibition: 1.54%
[7]
  inhibition: 5.84%
[8]
  inhibition: -0.69%
[9]
  inhibition: 0.06%
[10]
  inhibition: -4.3%
[11]
  inhibition: -2.98%
[12]
  inhibition: -2.96%
[13]
  inhibition: 1.9%
[14]
  inhibition: -2.05%
[15]
  inhibition: -2.16%
[16]
  inhibition: -1.76%
[17]
  inhibition: -4.22%
[18]
  inhibition: -4.46%
[19]
  inhibition: -3.82%
[20]
  inhibition: -2.57%

## CN1CCN(C(=O)c2ccc(NC(=O)Nc3ccc(N(C)c4ccnc(Nc5ccc(CS(C)(=O)=O)cc5)n4)cc3)cc2)CC1
[1]
  inhibition: 7.01%
[2]
  inhibition: 0.11%
[3]
  inhibition: 44.5%
[4]
  inhibition: 0.56%
[5]
  inhibition: 2.28%
[6]
  inhibition: 0.38%
[7]
  inhibition: 7.68%
[8]
  inhibition: 0.6%
[9]
  inhibition: 2.18%
[10]
  inhibition: 1.63%
[11]
  inhibition: 3.13%
[12]
  inhibition: 1.38%
[13]
  inhibition: 3.39%
[14]
  inhibition: 1.22%
[15]
  inhibition: 1.48%
[16]
  inhibition: 1.47%
[17]
  inhibition: 2.64%
[18]
  inhibition: 5.54%
[19]
  inhibition: 39.4%
[20]
  inhibition: 2.86%

## COC(=O)Nc1nc2cc(Oc3ccc(NC(=O)Nc4cccc(Br)c4)cc3)ccc2[nH]1
[1]
  inhibition: 4.23%
[2]
  inhibition: 3.02%
[3]
  inhibition: 2.47%
[4]
  inhibition: -0.15%
[5]
  inhibition: 0.86%
[6]
  inhibition: 2%
[7]
  inhibition: 0.84%
[8]
  inhibition: 1.16%
[9]
  inhibition: 0.29%
[10]
  inhibition: 3.25%
[11]
  inhibition: 2.07%
[12]
  inhibition: 1.97%
[13]
  inhibition: 3.53%
[14]
  inhibition: 1.41%
[15]
  inhibition: 2.33%
[16]
  inhibition: 2.14%
[17]
  inhibition: 2.72%
[18]
  inhibition: 1.92%
[19]
  inhibition: 2.2%
[20]
  inhibition: 2.43%

## COc1cc2ncnc(Nc3ccc4c(cnn4Cc4ccccc4)c3)c2cc1OC
[1]
  inhibition: 3.91%
[2]
  inhibition: -0.12%
[3]
  inhibition: 2.05%
[4]
  inhibition: 1.23%
[5]
  inhibition: 1.11%
[6]
  inhibition: 0.79%
[7]
  inhibition: 4.84%
[8]
  inhibition: 0.22%
[9]
  inhibition: 1.49%
[10]
  inhibition: 0.08%
[11]
  inhibition: 0.24%
[12]
  inhibition: 1.57%
[13]
  inhibition: 4.24%
[14]
  inhibition: -0.17%
[15]
  inhibition: 0.05%
[16]
  inhibition: 8.66%
[17]
  inhibition: 14.1%
[18]
  inhibition: 10.7%
[19]
  inhibition: 35.9%
[20]
  inhibition: 9.32%

From ChEMBL document CHEMBL1961873, “Compounds: GSK PKIS; Assays: Nanosyn kinase panel” (2012)
